Assay outcomes: PubChem BioAssay, National Center for Advancing Translational Sciences (NCATS)
HT1080 IDH1KD tx: HT-1080 IDH1 knockdown cell toxicity (counter line); Potency, µM (titrated, usually from 46.1 µM), for inactives: at the top dose activity, negative = toxicity, usual class: cytotoxic; HT-1080 IDH1 knockdown viability, ATP luminescence, 48 h; 360,000 compounds, 2% hits;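 also: 0% = DMSO wells and -100% = cell-free medium wells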
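Assay cells: HT-1080 with IDH1 knockdown, 750 per well, RPMI/5% FBS. Exposure: 48 h at 37 °C following 2 h pre-incubation. Read: CellTiter-Glo luminescence; fitted concentration-response, curve class assigned.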
KB-V1 cytotox: kills drug-selected multidrug resistant KB-V1 cells. Potency, µM (titrated, usually from 46.1 µM), most hits filed as cytotoxic. KB-V1 MDR cells viability, CellTiter-Glo, 72 h. 400,000 compounds, 3.4% hits. AID 1347076; also: nearly all actives have a fitted effect of over 60% in size
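Potencies derive from concentration-effect curves fitted to normalized luminescence (CellTiter-Glo) of KB-V1 cells treated for 72 h at 37 degrees C in phenol-red-free DMEM containing 10% FBS.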
KB-3-1 cytotox: KB-3-1 parental cell cytotoxicity | Potency, µM (doses to about 46.1 µM), usual class: cytotoxic | KB-3-1 viability, CellTiter-Glo ATP luminescence, 72 h | AID 1347075 | 400,000 compounds, 1.4% hits; also: nearly all actives have a fitted effect of over 60% in size
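Parental KB-3-1 viability, qHTS format: 72 h compound exposure, 37 °C; CellTiter-Glo; media-only wells and DMSO plates as controls; concentration-effect fits on corrected data.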
DT40 TDP1 no CPT: qHTS for Inhibitors of human tyrosyl-DNA phosphodiesterase 1 (TDP1): qHTS in cells in absence of CPT. DT40 Tdp1-/- hTDP1 cells, no CPT, ATP luminescence, 48 h. Potency, µM (series often up to 46.2 µM), without a hit: at the highest dose activity change, negative = growth inhibition, most hits filed as inhibitors. AID 686978, 2013. 420,000 compounds, 15% hits; also: nearly all actives have a fitted effect of over 55% in size
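Seeded 400 DT40-hTDP1 cells/well (vehicle DMSO, no 20 nM CPT); pinned compounds; ≥48 hr at 37 °C; CellTiter-Glo luminescence as viability measure.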
HT1080NT lethal: kills 2HG-producing HT-1080-NT fibrosarcoma cells | Potency, µM (highest dose often 46.1 µM), without a hit: top-dose activity, negative = less viability, most hits filed as cytotoxic | HT-1080-NT fibrosarcoma viability, CellTiter-Glo ATP luminescence, 48 h | 360,000 compounds, 1.6% hits;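 also: NT is the 2HG producing partner of a matched IDH1 knockdown line; 0% = DMSO-treated cells and -100% = media-only wells without cells; nearly all actives have a fitted effect of over 55% in size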
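A 48-hour cytotoxicity screen used HT-1080-NT cells plated 2 hours before compound delivery. ATP-based CellTiter-Glo luminescence measured viability, normalized to DMSO and no-cell controls.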
TDP1 cell CPT: DT40-hTDP1 cell growth loss with CPT; 420,000 compounds, 12% hits; Potency, µM (highest dose often 46.2 µM), for inactives: at the top dose activity change, negative = growth inhibition, usual class: inhibitors; chicken DT40 Tdp1-/-;hTDP1 cells + 20 nM CPT, ATP luminescence, 48 h; also: nearly all actives have a fitted effect of over 55% in size
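Cell growth measured by CellTiter-Glo luminescence after a minimum 48 h, 37 C compound exposure with 20 nM CPT in Tdp1-knockout DT40 cells stably expressing hTDP1, seeded 400/well; qHTS titration format.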
Starred values were filed as active, the others as inactive; i = inactive; u = inconclusive; x = no result shown; ! = not active in a repeat. Most compounds without a hit are left out; they make up all but 19% or so of the library. Calls follow the shape of the dose curve; as a rule, active = well fitted curve in the direction sought with a large enough effect; inconclusive = small, poorly fitted or top-dose-only effect, or another doubt; inactive = no such curve, though single readings can be large; an effect the other way counts as inactive or inconclusive. Unless noted, % is scaled to controls: 0 for no effect and ±100 for the full control effect; potency is read from the fitted curve at half-maximal effect.

SMILES	HT1080 IDH1KD tx	KB-V1 cytotox	KB-3-1 cytotox	DT40 TDP1 no CPT	HT1080NT lethal	TDP1 cell CPT
Cc1ccccc1-c1nn2c(=O)cc(CN3CCN(C(=O)/C=C/c4ccccc4)CC3)nc2s1	x	i	i	u	x	16.4µM*
O=C(C[n+]1ccccc1)c1ccc(I)cc1	x	u	u	u	x	-19.6%
CC(C)c1ccc(NC2CCCN(C(=O)CC3CCCC3)C2)cc1 (stereo not given)	-20.3%	i	i	10.3µM*	u	20.6µM*
O=C(CSc1nc2ccccc2c(=O)n1CCCN1CCOCC1)Nc1ccc(F)c(Cl)c1	u	i	i	u	u	u
Cc1cccc(-c2cc3nc(C)cc(N4CC(C)CC(C)C4)n3n2)c1 (stereo not given)	14.1%	i	i	16.4µM*	9.5%	16.4µM*
O=C(NC1CCN(Cc2ccccc2)CC1)c1cn(-c2ccccc2)nc1-c1cccnc1	6.7%	i	i	-25.4%	5.0%	-29.3%
COc1ccc(Cn2c(=O)[nH]c3cc(C(=O)N4CCN(Cc5ccccc5)CC4)ccc3c2=O)cc1	u	20.6µM*	u	18.4µM*	-29.0%	16.4µM*
C#C[C@]1(O)CC[C@H]2[C@@H]3CCc4cc(OC5CCCC5)ccc4[C@H]3CC[C@@]21C	20.6µM*	i	u	8.2µM*	16.4µM*	13.3µM*
CC1(C(=O)O)CCCN(C(=O)c2cc3ccccc3s2)C1 (stereo not given)	13.5%	i	i	4.9%	17.7%	1.9%
CS(=O)(=O)N1CCC(C(=O)N2CCN(c3cccc(Cl)c3)CC2)CC1	2.1%	u	i	-29.2%	u	1.3%
Cc1cccc(N2CCN(c3nc4ccc(C(=O)c5ccccc5)cc4n4cnnc34)CC2C)c1 (stereo not given)	x	i	i	13µM*	x	18.4µM*
CCCN(CCC)C(=O)Cc1coc2ccc3ccccc3c12	-11.3%	u	i	18.4µM*	-13.7%	u
O=C(O)c1cc(-c2ccc3c(c2)OCO3)nc2ccccc12	-9.0%	i	i	-24.9%	-15.8%	u
CCCc1[nH]n(-c2ccc([N+](=O)[O-])cc2)c(=O)c1C=NCCCn1ccnc1	-3.9%	i	i	-70.3%	-14.6%	-13.7%
Cc1ccc(S(=O)(=O)NC2CCCCC2)c(C)c1NS(C)(=O)=O	u	i	i	-14.1%	-3.5%	-3.3%
Cc1c(O)c(CN2CCCCC2)cc2c1oc(=O)c1ccccc12	-1.9%	i	i	25.9µM*	1.9%	u
Cc1[nH]c2ccccc2c1SCCNC(=O)c1ccccc1F	x	i	i	u	x	u
CN(NC(=O)Nc1ccc(Cl)cc1)c1ncc(C(F)(F)F)cc1Cl	u	16.4µM*	u	u	u	u
CC1(c2ccc(Cl)cc2)NC(=O)N(CC(=O)N2CCc3ccccc32)C1=O (stereo not given)	-9.4%	u	i	u	-1.1%	25.9µM*
